From publication PMC9911399, “Two distinct binding modes provide the RNA-binding protein RbFox with extraordinary sequence specificity”
Changes are numbered by the printed parent chain; changes in the protein carry UniProt numbers. The full ranking holds about 16,000 sequences; the median of “ka relative to ugcaugu” is about 0.0091, and the highest 2% start at about 0.032. Only a selection was taken, and the highest values are over-represented in it overall.

T1: RBFOX1 RRM (Homo sapiens, UniProt Q9NWB1 109-208)
T1 sequence: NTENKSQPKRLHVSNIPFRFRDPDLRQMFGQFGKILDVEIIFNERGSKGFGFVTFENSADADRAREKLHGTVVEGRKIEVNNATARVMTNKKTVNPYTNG

B1: UCAGACC (DNA:RNA)
RNA: GGGAGACCGGAAUUCAGAUUGUCCUCAGACCUUAAAUCCCGUCGUAGCCACCA
DNA 1: CAATCTGAATTCCGGTCTCCC
DNA 2: TGGTGGCTACGACGGGATT
B2: UGAGCUA (DNA:RNA)
RNA: B1 RNA with C26G, A29C, C30U, C31A
DNA 1: CAATCTGAATTCCGGTCTCCC
DNA 2: TGGTGGCTACGACGGGATT
B3: UAGAGGG (DNA:RNA)
RNA: B1 RNA with C26A, A27G, G28A, A29G, C30G, C31G
DNA 1: CAATCTGAATTCCGGTCTCCC
DNA 2: TGGTGGCTACGACGGGATT
B4: AACACAA (DNA:RNA)
RNA: GGGAGACCGGAAUUCAGAUUGUCCAACACAAUUAAAUCCCGUCGUAGCCACCA
DNA 1: CAATCTGAATTCCGGTCTCCC
DNA 2: TGGTGGCTACGACGGGATT
B5: GAGAUCC (DNA:RNA)
RNA: B4 RNA with A25G, C27G, C29U, A30C, A31C
DNA 1: CAATCTGAATTCCGGTCTCCC
DNA 2: TGGTGGCTACGACGGGATT
B6: UCUGUUC (DNA:RNA)
RNA: B1 RNA with A27U, A29U, C30U
DNA 1: CAATCTGAATTCCGGTCTCCC
DNA 2: TGGTGGCTACGACGGGATT
B7: GAGGGGG (DNA:RNA)
RNA: B4 RNA with A25G, C27G, A28G, C29G, A30G, A31G
DNA 1: CAATCTGAATTCCGGTCTCCC
DNA 2: TGGTGGCTACGACGGGATT
B8: UGGCGUC (DNA:RNA)
RNA: B1 RNA with C26G, A27G, G28C, A29G, C30U
DNA 1: CAATCTGAATTCCGGTCTCCC
DNA 2: TGGTGGCTACGACGGGATT
B9: CGGCUGG (DNA:RNA)
RNA: GGGAGACCGGAAUUCAGAUUGUCCCGGCUGGUUAAAUCCCGUCGUAGCCACCA
DNA 1: CAATCTGAATTCCGGTCTCCC
DNA 2: TGGTGGCTACGACGGGATT
B10: UGGCUUG (DNA:RNA)
RNA: B9 RNA with C25U, G30U
DNA 1: CAATCTGAATTCCGGTCTCCC
DNA 2: TGGTGGCTACGACGGGATT
B11: UGGCUUC (DNA:RNA)
RNA: B9 RNA with C25U, G30U, G31C
DNA 1: CAATCTGAATTCCGGTCTCCC
DNA 2: TGGTGGCTACGACGGGATT
B12: UGGCUGG (DNA:RNA)
RNA: B9 RNA with C25U
DNA 1: CAATCTGAATTCCGGTCTCCC
DNA 2: TGGTGGCTACGACGGGATT
B13: GGCUGGU (DNA:RNA)
RNA: B9 RNA with C25G, G27C, C28U, U29G, G31U
DNA 1: CAATCTGAATTCCGGTCTCCC
DNA 2: TGGTGGCTACGACGGGATT
B14: UCCUGGC (DNA:RNA)
RNA: B1 RNA with A27C, G28U, A29G, C30G
DNA 1: CAATCTGAATTCCGGTCTCCC
DNA 2: TGGTGGCTACGACGGGATT
B15: GUGCUGG (DNA:RNA)
RNA: B9 RNA with C25G, G26U
DNA 1: CAATCTGAATTCCGGTCTCCC
DNA 2: TGGTGGCTACGACGGGATT
B16: UGGCGUA (DNA:RNA)
RNA: B9 RNA with C25U, U29G, G30U, G31A
DNA 1: CAATCTGAATTCCGGTCTCCC
DNA 2: TGGTGGCTACGACGGGATT
B17: UGGCGUG (DNA:RNA)
RNA: B9 RNA with C25U, U29G, G30U
DNA 1: CAATCTGAATTCCGGTCTCCC
DNA 2: TGGTGGCTACGACGGGATT
B18: UUGCUGG (DNA:RNA)
RNA: B9 RNA with C25U, G26U
DNA 1: CAATCTGAATTCCGGTCTCCC
DNA 2: TGGTGGCTACGACGGGATT
B19: GCUGGUU (DNA:RNA)
RNA: B1 RNA with U25G, A27U, A29G, C30U, C31U
DNA 1: CAATCTGAATTCCGGTCTCCC
DNA 2: TGGTGGCTACGACGGGATT

These binders were tested against T1, RBFOX1 RRM (assay: EMSA; HiTS-Eq, 1 nM pool, 10 min; buffer printed only for the single-RNA assays: 10 mM Tris pH 7.5, 150 mM NaCl, 3.4 mM EDTA, 0.001% NP-40, 30 C). Settings: tags: His6 N-terminal (pET28a); label: 5' 32P.
Method in brief: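 A pool of RNA with 7 randomized nucleotides, 5′-radiolabelled and with DNA-annealed flanks, was equilibrated at 1 nM for 10 min in 50 µL with purified RbFox RRM, wild type or mutant, across increasing protein concentrations. Free RNA was separated by 8% native PAGE, excised, reverse-transcribed, barcoded by PCR and sequenced. Relative association constants were obtained from read-count changes of each RNA species versus the control reaction and normalised to the cognate motif.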

Binder | binding signal
B1 | 0.00454 KA relative to UGCAUGU
B2 | 0.015 KA relative to UGCAUGU
B3 | 0.00669 KA relative to UGCAUGU
B4 | 0.00155 KA relative to UGCAUGU
B5 | 0.0136 KA relative to UGCAUGU
B6 | 0.0184 KA relative to UGCAUGU
B7 | 0.0168 KA relative to UGCAUGU
B8 | 0.0251 KA relative to UGCAUGU
B9 | 0.0236 KA relative to UGCAUGU
B10 | 0.0526 KA relative to UGCAUGU
B11 | 0.0201 KA relative to UGCAUGU
B12 | 0.0415 KA relative to UGCAUGU
B13 | 0.0324 KA relative to UGCAUGU
B14 | 0.0109 KA relative to UGCAUGU
B15 | 0.0295 KA relative to UGCAUGU
B16 | 0.0143 KA relative to UGCAUGU
B17 | 0.0332 KA relative to UGCAUGU
B18 | 0.0302 KA relative to UGCAUGU
B19 | 0.0289 KA relative to UGCAUGU
